For three compounds, Inhibition results are on record in ChEMBL document CHEMBL4513156, “CO-ADD screening of NCPRI (Romania) compounds”.

One test deals with Klebsiella pneumoniae. The conditions noted are these: Concentration 32 ug.mL-1; ASSAY_TEST Inhibition of Bacterial Growth; detection method Absorption (OD600); MEDIA CAMHB; plate type 384well; NBS; CORNING #3640; time 18 hr.
In the next test the test system is Candida albicans. The note with it: 32 ug/mL.
The test system of another test is Cryptococcus neoformans. The conditions noted are these: Concentration 32 ug.mL-1; ASSAY_TEST Inhibition of Fungal Growth; detection method Resazurin; Absorption (OD600-OD570); plate type 384well; NBS; CORNING #3640. A general note: Resazurin is reduced to fluorescent resorufin, in cell work by metabolically active cells.

Each structure is given as a SMILES string. Results with a measured potency or affinity are listed apart.

As usually defined, the Inhibition is the drop in the measured response relative to a control, in per cent. Take `O=C(N/N=C1/C2C[C@H]3C(C2CO)[C@H]13)c1ccncc1` (some centres undefined): the Inhibition with Klebsiella pneumoniae was 15.76%; in the test on Candida albicans, 0.37%; in the test on Cryptococcus neoformans, -50.92%.

Turning to `O=C(NNC(c1ccccc1)(c1ccccc1)c1ccccc1)c1ccncc1`, the Inhibition in the test on Klebsiella pneumoniae was 4.48%; with Candida albicans, 3.62%; with Cryptococcus neoformans, -75.72%.

Consider `O=C(N/N=C/COc1cccc(Cl)c1)c1ccncc1`, for which the results for the Inhibition in the test with Klebsiella pneumoniae, with Candida albicans and in the test on Cryptococcus neoformans were 5.99%, 1.44% and -88.39%, respectively.
